Experimental data from PubChem BioAssay (NCI).
The panel holds about 79,000 compounds, 15% with a hit somewhere; the sample as a whole holds those more often. Activity calls are given as the source filed them. Cut-off read from the data, not from the text of the source: active = growth inhibition above about 70%; inactive = the rest.

experiment: NCI Yeast Anticancer Drug Screen. Data for the rad50 strain (AID 155);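 note: 0% = growth of vehicle-only cultures of the same strain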; conditions: S. cerevisiae rad50 strain growth inhibition; at 50.0 µM; stronger effect = higher value
Protocol: Growth inhibition of yeast strains with defined genetic alterations is measured as a screen for potential anti-cancer activity. Selected strains with alterations in DNA damage repair or cell cycle control were exposed to compounds and growth inhibition was measured relative to vehicle treated controls. The strain used in this assay is rad50

Row | SMILES | growth inhibition
1 | CSC(=NCCCCN=C(NS(=O)(=O)c1ccc(Cl)cc1)SC)NS(=O)(=O)c1ccc(Cl)cc1 | -18.1% (inactive)
2 | O=C1c2cc3c(cc2C(=O)c2ncccc21)CCCC3 | 64.7% (inactive)
3 | O=C(O)CCc1ccccc1-c1ccccc1C(=O)O | 4% (inactive)
4 | CC(C)/C(=N\[N+](C)(C)C)c1ccccc1 | 0.4% (inactive)
5 | CCOC(=O)c1ccc(-c2ccccc2)cc1 | -44.2% (inactive)
6 | O=C1CCCN(Cc2ccccc2)C1 | -4.2% (inactive)
7 | COc1ccc(CCC(C)(O)c2ccccc2)cc1 (stereo not given) | 11.7% (inactive)
8 | O=C1c2ccccc2OCC1/C=N/O (stereo not given) | 1.9% (inactive)
9 | COC(C)CCOC(=O)c1ccc(C(C)C)cc1 (stereo not given) | 6.45% (inactive)
10 | CC(C)OP(=O)(c1ccccc1)c1ccc2c(c1)OCCOCCOCCOCCO2 (stereo not given) | -3.05% (inactive)
11 | O=C1CC2CC1C1CC(Br)C(Br)C21 (stereo not given) | -2.9% (inactive)
12 | O=C(O)c1cccc(S(=O)(=O)NN2C(=O)CSC2c2ccccc2)c1 (stereo not given) | -22.4% (inactive)
13 | Oc1c(Cl)cc(Cl)cc1/C=N/c1nc(-c2ccc(Cl)cc2)cs1 | 52.1% (inactive)
14 | CCCCCCC(N)(CCCCCC)C(=O)Nn1c(C)ccc1C | 45% (inactive)
15 | Cn1c(=O)c2ncn(Cc3ccccc3)c2n(C)c1=O | 1.8% (inactive)
16 | CC1C(=O)OCC2=CCN3CCC(OC(=O)C(C)C1(C)O)C23 (stereo not given) | 2.25% (inactive)
17 | CCCCC/C(C)=N\O | -19% (inactive)
18 | O=C1CCC(=O)N1n1c(Cc2ccc(Cl)cc2)n[nH]c1=O | 17.4% (inactive)
19 | C/C=C/C(=O)OCCC(C)OC(=O)/C=C/C (stereo not given) | 26.1% (inactive)
20 | CC(CC(C)(C)C)C(=O)NC(N)=O (stereo not given) | 29.3% (inactive)

Row | SMILES | growth inhibition
21 | CC(=O)NCCNC(=O)c1ccc(C)c(OCc2ccccc2)c1[N+](=O)[O-] | 7% (inactive)
22 | N#Cc1cc2c(cc1C#N)/C(=N\c1cccc(N)n1)N=C2Nc1cccc(N)n1 | 6.1% (inactive)
23 | O=C1C(O)=C(c2ccccc2)C(=O)N1Cc1ccccc1 | 7.25% (inactive)
24 | CCOC(=O)C(C#N)C1=CC(=O)C(=O)c2ccc(O)cc21 (stereo not given) | -4.8% (inactive)
25 | C=CC(O)C1OC2OC(C)(C)OC2C2OC(C)(C)OC12 (stereo not given) | -2.75% (inactive)
26 | CN(C)c1ccc(-c2c(C#N)c(N)[nH]c(=S)c2C#N)cc1 | 9.9% (inactive)
27 | CSc1nc(-c2ccccc2)c2c(n1)-c1ccccc1CC2 | -4.95% (inactive)
28 | COC(=O)/C(=C/c1ccc(OC)cc1)C(C(=O)O)=C1CCCCC1 | 20.2% (inactive)
29 | CCCCCCOc1ccc(OCCCC[N+]2(CC)CCCCC2)cc1 | 75.5% (active)
30 | Nc1ccc2ccccc2c1N=Nc1ccc(/C=C/c2ccc(N=Nc3c(N)ccc4ccccc34)cc2S(=O)(=O)O)c(S(=O)(=O)O)c1 | 23.4% (inactive)
31 | CC1=C(C(=O)Nc2ccccc2)C(c2ccc(C3C(C(=O)Nc4ccccc4)=C(C)NC(C)=C3C(=O)Nc3ccccc3)cc2)C(C(=O)Nc2ccccc2)=C(C)N1 | 70% (active)
32 | COc1ccc(N2C=Nn3c(nc4sc(C)c(C)c4c3=O)C2)cc1 | 7% (inactive)
33 | O=C1/C(=C/c2ccccc2)SC(=S)N1C1OC(CO)C(O)C(O)C1O (stereo not given) | 3.45% (inactive)
34 | Cc1ccc2c(c1)nc1n2C(c2c(F)cccc2F)SC1 (stereo not given) | 0.15% (inactive)
35 | CCCOc1ccc(/C=C\c2cc(OC)c(OC)c(OC)c2)cc1 | 0.85% (inactive)
36 | Cc1cc2nc(CCC(=O)O)c(=O)[nH]c2cc1C | -22.4% (inactive)
37 | CC(=O)NNc1nc(C)c(C(=O)/C=C/c2ccc(Cl)cc2)s1 | 44.2% (inactive)
38 | CN=C(NN(C)C)c1ccc(NC(=O)c2ccc(C(=O)Nc3ccc(C(=NC)NN(C)C)cc3)cc2)cc1 | 8.4% (inactive)
39 | CCCNc1ncnc2ncn(C)c12 | 12.4% (inactive)
40 | CC(C)CC(=O)NC(Nc1ccc(S(=O)(=O)Nc2ncccn2)cc1)(C(F)(F)F)C(F)(F)F | -2.9% (inactive)
